For 38 compounds, growth inhibition results are on record in PubChem BioAssay (NCI).

This is part of a sample that, as a whole, favours compounds with a hit. Of some 79,000 tested, about 15% had one in any assay. Unmarked numbers belong to inactive results. The source made the active and inactive calls. No stated cut-off is given here; in the data, active means growth inhibition above about 70%; inactive means the rest.

Test [1] can be described thus: NCI Yeast Anticancer Drug Screen. Data for the rad50 strain (AID 155).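 Further: 0% = growth of vehicle-only cultures of the same strain.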 The conditions noted are these: S. cerevisiae rad50 strain growth inhibition; at 50.0 µM; active compounds read high. Summed up:
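Readout: growth inhibition relative to vehicle-treated cultures. Compound exposure was carried out in a genetically defined yeast strain deficient in DNA damage repair.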

A short description of test [2]: NCI Yeast Anticancer Drug Screen. Data for the mec2-1 strain (AID 157). Conditions: S. cerevisiae mec2-1 strain, at 50.0 µM, active compounds read high. Summed up:
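Compounds were applied to mec2-1 yeast cells. Their growth was then compared with that of vehicle-treated cultures to give growth inhibition.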

Test [3] is described as follows: NCI Yeast Anticancer Drug Screen. Data for the sgs1 mgt1 strain (AID 161).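 Further: 0% = growth of cultures given vehicle only.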 The conditions noted are these: S. cerevisiae sgs1 mgt1 strain, at 50.0 µM, active compounds read high. Summed up: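 Percent growth inhibition was derived by comparing compound-exposed mutant yeast with vehicle-exposed cultures. The strain carries alterations in DNA damage repair.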
Test [4] can be described thus: NCI Yeast Anticancer Drug Screen. Data for the cln2 rad14 strain (AID 165).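 Further: 0% = growth equal to vehicle treated cultures.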 The conditions noted are these: S. cerevisiae cln2 rad14 strain, at 50.0 µM, active compounds read high. Summed up: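 Strain: cln2 rad14 yeast, altered in cell cycle control and DNA damage repair. Read-out: growth inhibition vs vehicle.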
Test [5] is described as follows: NCI Yeast Anticancer Drug Screen. Data for the bub3 strain (AID 167). The conditions noted are these: S. cerevisiae bub3 mutant strain, at 50.0 µM, active compounds read high. Summed up: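 Readout: yeast growth inhibition, expressed relative to vehicle-only wells. The test organism is a mutant strain from a panel with lesions in DNA repair or checkpoint genes.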
Test [6] is described as follows: NCI Yeast Anticancer Drug Screen. Data for the mlh1 rad18 strain (AID 175). The conditions noted are these: S. cerevisiae mlh1 rad18 strain growth inhibition; at 50.0 µM; active compounds read high. Summed up: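 A repair-deficient yeast strain is exposed to test compound, and growth is scored relative to vehicle-treated controls.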

Consider `COc1cc(NC=C2C(=O)OC(C)(C)OC2=O)c(OC)c(C)c1OC`, for which the growth inhibition was 1.25% in test [1]; -27.1% in test [2]; -10.1% in test [3]; 0.5% in test [4]; -22.9% in test [5]; 4.15% in test [6].
Take `[O-][n+]1cc[n+]([O-])c2cc(O)ccc21`: the growth inhibition was -13.5% in test [1]; -25.1% in test [2]; 3.8% in test [3]; -20.1% in test [4]; 1.1% in test [5]; 10.7% in test [6].
As for `O=c1ccc2c(O)c([N+](=O)[O-])cc([N+](=O)[O-])c2[nH]1`, the growth inhibition was 10% in test [1]; -15.7% in test [2]; 3.15% in test [3]; 8.85% in test [4]; 6.3% in test [5]; 20.2% in test [6].
Consider `COc1ccc2c(c1)nc1n2C(N)=Nc2ccccc2S1`, for which the growth inhibition is 44.5% in test [1]; 23.8% in test [2]; 36.2% in test [3]; 19.9% in test [4]; 58% in test [5]; 36.5% in test [6].
For the compound `Brc1ccccc1C=NC12CC3CC(CC(C3)C1)C2`, the growth inhibition was -2.55% in test [1]; -7.5% in test [2]; 2.25% in test [3]; -55.1% in test [4]; -3.45% in test [5]; -5% in test [6].
For the compound `Cc1ccc(S(=O)CC(CF)OCn2cc(C)c(=O)[nH]c2=O)cc1` (stereo not drawn), the growth inhibition in test [1] was 1.6%; in test [2] it was 6.65%; in test [3] it was -42.6%; in test [4], 10.2%; in test [5] it was -16.1%; in test [6], -53%.
Regarding `CCOC(=O)c1ccc(NC(=O)c2ccc(Cl)cc2Cl)cc1`, the growth inhibition is -7.7% in test [1]; 18.6% in test [2]; 6.5% in test [3]; -18.1% in test [4]; 36.6% in test [5]; -4.25% in test [6].
Take `O=C(Oc1c(Cl)cc([N+](=O)[O-])cc1[N+](=O)[O-])Sc1ccccc1`: the growth inhibition was 99.4% (active) in test [1]; 99.7% (active) in test [2]; 99.5% (active) in test [3]; 99.2% (active) in test [4]; 99.5% (active) in test [5]; 99.5% (active) in test [6].
With `CC1(c2ccccc2)OC1(C)c1ccccc1` (stereo not drawn), the growth inhibition was 5.7% in test [1]; -5.6% in test [2]; -7.65% in test [3]; -17.1% in test [4]; 21.1% in test [5]; 28.8% in test [6].
For the compound `O=C(O)c1cnc2c(ccc3[nH]cccc32)c1=O`, the growth inhibition in test [1] is -7.3%; in test [2] it was -33.8%; in test [3], -9%; in test [4] it was 15.6%; in test [5] it was 19.6%; in test [6] it was -2.8%.
Turning to `c1ccc(-c2c3ccccc3c(-c3ccccc3)c3ccccc23)cc1`, the growth inhibition was 6.2% in test [1]; 5.95% in test [2]; 6.7% in test [3]; -3.75% in test [4]; 2.4% in test [5]; 19.7% in test [6].
On to `CC(N)CCN` (stereo not drawn), for which the growth inhibition is 3.7% in test [1]; 11.2% in test [2]; -5.55% in test [3]; 10.8% in test [4]; 12.1% in test [5]; 1.55% in test [6].
Take `O=C(O)CCc1ccc([N+](=O)[O-])cc1Cl`: the growth inhibition was 5.8% in test [1]; 4.95% in test [2]; 7.3% in test [3]; -24.6% in test [4]; -17.4% in test [5]; -0.4% in test [6].
Turning to `CCCNc1nc(N)[nH]c(=O)c1NC=O`, the growth inhibition is 2.45% in test [1]; -9.25% in test [2]; -6.7% in test [3]; -12.3% in test [4]; -15% in test [5]; -0.85% in test [6].
As to `Clc1ccccc1C1OCCCO1`, the growth inhibition in test [1] is -0.95%; in test [2] it was 15.1%; in test [3], -22.4%; in test [4] it was -29.8%; in test [5], -8.1%; in test [6], -6.1%.
In the case of `CCCCCCCC[N+]1([O-])CC[N+](C)([O-])CC1` (stereo not drawn), the growth inhibition in test [1] was 3.9%; in test [2], 4.1%; in test [3], -2.25%; in test [4], -21.5%; in test [5], -8.3%; in test [6], 2.55%.
For `COC(=O)C1(CC(=O)c2cccs2)NC(=S)NC(=O)C1C#N` (stereo not drawn), the growth inhibition in test [1] was 9.4%; in test [2], 3.55%; in test [3], -7.5%; in test [4] it was -3.35%; in test [5], -11.3%; in test [6], 2.55%.
On to `C=C1C(=O)C23C(O)CC4C(C)(C)[C@@H](OC(C)=O)CCC4(C)[C@]2(O)CCC1[C@@H]3O` (stereo partly drawn), for which the growth inhibition in test [1] was 46.8%; in test [2], 48.9%; in test [3] it was 44.9%; in test [4], 40.1%; in test [5], 70.5% (active); in test [6] it was 67%.
For the compound `Cc1ccc(S(=O)(=O)ON2C(=O)c3cccc4cc([N+](=O)[O-])cc(c34)C2=O)cc1`, the growth inhibition was 35.1% in test [1]; 45% in test [2]; 39.4% in test [3]; 17.4% in test [4]; -12.2% in test [5]; 8.65% in test [6].
On to `Cc1cc(=O)oc2c(C(=O)/C=C/N(C)C)c(O)ccc12`, for which the growth inhibition in test [1] was -29.9%; in test [2], 4.1%; in test [3] it was 7.85%; in test [4], 0.25%; in test [5], 9.95%; in test [6] it was 7.7%.
As to `CCN(CC)CCOC(=O)c1c(C)c(C)cc(C)c1C`, the growth inhibition in test [1] was -17.4%; in test [2], -5.45%; in test [3] it was -6.45%; in test [4] it was -29.5%; in test [5], -8.3%; in test [6], -7.7%.
In the case of `CC(=O)OCC(OC(C)=O)C(OC1OC(COC(C)=O)C(OC(C)=O)C(OC(C)=O)C1OC(C)=O)C(OC(C)=O)C(C=O)OC(C)=O` (stereo not drawn), the growth inhibition in test [1] is -0.2%; in test [2], 10.8%; in test [3] it was 9.75%; in test [4] it was -5.75%; in test [5], -3.8%; in test [6], -7.95%.
As for `Cc1nn(C(=O)Cc2ccccc2)c2c1C(c1ccc(O)cc1O)SC(N)=N2` (stereo not drawn), the growth inhibition in test [1] is -38.9%; in test [2], -23.1%; in test [3], -35.5%; in test [4], 0.8%; in test [5], -15.6%; in test [6], -36.5%.
Take `O=S(O)CCCCSSCC(O)CO` (stereo not drawn): the growth inhibition was 22.5% in test [1]; 9.65% in test [2]; 15.2% in test [3]; 63.5% in test [4]; 24.1% in test [5]; 13.7% in test [6].
`COc1ccc(C2CC(=O)N(c3ncccc3C)C(=O)C2)cc1`: the growth inhibition in test [1] is -1%; in test [2], 6.9%; in test [3], -1.05%; in test [4], -21.1%; in test [5] it was -18.8%; in test [6], 3.65%.
As for `CC(O)CN1CCN(CN(CC(C)O)CC(C)O)CC1` (stereo not drawn), the growth inhibition is 0.55% in test [1]; 7.25% in test [2]; 10.7% in test [3]; -2.65% in test [4]; 9% in test [5]; -16.4% in test [6].
For the compound `O=P1(c2ccccc2)c2ccccc2CCc2ccccc21`, the growth inhibition in test [1] was 18%; in test [2], 2.75%; in test [3], 21.8%; in test [4], 22.1%; in test [5], 2.25%; in test [6], 8.35%.
With `Cc1cccc(C(C)(C)C)c1NC(=O)/C(Cc1nc2ccc([N+](=O)[O-])cc2[nH]c1=O)=N/NC(=O)C[N+](C)(C)C`, the growth inhibition in test [1] is 6.4%; in test [2], -10.4%; in test [3], -9.1%; in test [4], -17.4%; in test [5] it was -18.9%; in test [6], -22.6%.
As for `O=C1C=CC2CCC1C2` (stereo not drawn), the growth inhibition in test [1] is 24.8%; in test [2] it was -6.25%; in test [3] it was -20.5%; in test [4], 26.6%; in test [5] it was -38.8%; in test [6], -29.3%.
As for `CC1(C)CCCC2(C)[C@@H]1CC[C@]13C[C@](C)(CC[C@@H]21)[C@@H]3CO` (stereo partly drawn), the growth inhibition is -17.8% in test [1]; -2.9% in test [2]; -22.6% in test [3]; -3.35% in test [4]; -32.1% in test [5]; -19.9% in test [6].
`O=C(Nc1ccc(Br)cc1)Nc1ccc(Br)cc1`: the growth inhibition is -23.3% in test [1]; 8.15% in test [2]; 15.3% in test [3]; -36.4% in test [4]; 31.9% in test [5]; 6.25% in test [6].
For `CCOC(=O)c1c(NC(=O)CCl)ssc1=S`, the growth inhibition was 15.2% in test [1]; 28.4% in test [2]; 42.5% in test [3]; 22.8% in test [4]; 4.7% in test [5]; 43.6% in test [6].
Consider `O=C(CSCSCC(=O)Nc1ccc(C2=NCCN2)cc1)Nc1ccc(C2=NCCN2)cc1`, for which the growth inhibition is 35% in test [1]; 18.4% in test [2]; 36.6% in test [3]; -6.1% in test [4]; 17.9% in test [5]; 19.9% in test [6].
For the compound `COc1cc(NS(=O)(=O)c2ccc(N)cc2)nc(OC)n1`, the growth inhibition was -28.3% in test [1]; -11.3% in test [2]; -11.1% in test [3]; -60.2% in test [4]; -22.6% in test [5]; -3.9% in test [6].
With `O=C1CSC(/C(=C/c2ccccc2)c2nc3ccccc3[nH]2)=N1`, the growth inhibition in test [1] is 6.65%; in test [2] it was -1.75%; in test [3] it was 0.15%; in test [4], 16.2%; in test [5] it was -1.6%; in test [6] it was -0.25%.
Take `O=C1CCCC(CCc2ccccc2)O1` (stereo not drawn): the growth inhibition in test [1] was 5.45%; in test [2], -4.05%; in test [3], 1.3%; in test [4] it was -8%; in test [5] it was -37.1%; in test [6], -7.9%.
Take `C=CC(CO)N1CCCCC1` (stereo not drawn): the growth inhibition is -9.15% in test [1]; 24.6% in test [2]; -1.05% in test [3]; -8.9% in test [4]; -19.2% in test [5]; 13.9% in test [6].
Regarding `O=C1OC(C2Cc3cc4c(cc3C2=O)CCC4)c2ccccc21` (stereo not drawn), the growth inhibition was -33.1% in test [1]; -25.4% in test [2]; -7.75% in test [3]; -2.55% in test [4]; -18.9% in test [5]; -13.4% in test [6].
